Activity calls are given as the source filed them. Rule for the calls: active = hit-call score of the fitted dose curve at least 0.9, where 1 is the maximum; inactive = score below 0.9.

Read-out in the first assay: not listed separately
Briefly: BSK_LPS_SRB: Viability Assessment in the BioMAP Diversity Plus: LPS Assay (AID 2283079).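 Note: total protein by sulforhodamine B absorbance as a cytotoxicity measure; measured one day after compound addition; fitted in both directions against DMSO so loss or gain of signal counts.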 The conditions noted are these: primary human HUVEC with PBMC. A digest of the protocol:
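SRB viability endpoint: cells fixed with 10% TCA, stained with 0.1% SRB, read at 560 nm, 24 h post-dose. HUVEC/PBMC co-culture; signal change in either direction scored relative to DMSO.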
`O=C(O)COc1nc(Cl)c(Cl)cc1Cl`: the outcome was inactive.
As usually defined, the AC50 is the midpoint of the concentration-response curve, whichever way the signal moves. As to `N#Cc1nn(-c2c(Cl)cc(C(F)(F)F)cc2Cl)c(N)c1S(=O)C(F)(F)F` (stereo not given), the AC50 was 31.4 µM (active).
Take `CC(C)Oc1cc(-n2nc(C(C)(C)C)oc2=O)c(Cl)cc1Cl`: the AC50 was 29.3 µM (active).
Regarding `CCOP(=S)(OCC)SCn1c(=O)oc2cc(Cl)ccc21`, the half-maximal activity concentration (AC50) was 31.6 µM (active).
As to `CCCC1COC(Cn2cncn2)(c2ccc(Cl)cc2Cl)O1` (stereo not given), the result was inactive.
The same measure, in the same setting: as for `COC(=O)C=C(C)OP(=O)(OC)OC`, the entry is “inactive”; as for `CCNc1nc(Cl)nc(NCC)n1`, “inactive”.
Consider `COc1ccc(C(c2ccc(OC)cc2)C(Cl)(Cl)Cl)cc1`, for which the AC50 is 20 µM (active).
Regarding `CCOC(=O)C(Cl)Cc1cc(-n2nc(C)n(C(F)F)c2=O)c(F)cc1Cl` (stereo not given), the outcome was inactive.
As to `CCc1nn(C)c(C(=O)NCc2ccc(C(C)(C)C)cc2)c1Cl`, the AC50 is 30 µM (active).
As for `N#CC(CCc1ccc(Cl)cc1)(Cn1cncn1)c1ccccc1` (stereo not given), the result was inactive.
As for `CN(C)C(=S)SSC(=S)N(C)C`, the AC50 is 22.9 µM (active).
Same read-out and setting: the same measure for `CNC(=S)S`: 26.1 µM (active).
In the case of `CON(C)C(=O)Nc1ccc(Cl)c(Cl)c1`, the result was inactive.
As to `Cc1ccc(-c2c(Cl)nc(C#N)n2S(=O)(=O)N(C)C)cc1`, the half-maximal activity concentration (AC50) is 26 µM (active).
As for `COc1nc(NC(C)C)nc(NC(C)C)n1`, the outcome was inactive.
With `CC(C)(C)c1ccc(CSc2cnn(C(C)(C)C)c(=O)c2Cl)cc1`, the AC50 was 7.73 µM (active).
`COC(=O)N(OC)c1ccccc1COc1ccn(-c2ccc(Cl)cc2)n1`: the AC50 is 10.1 µM (active).
Take `N#Cc1cc(Br)c(O)c(Br)c1`: the AC50 is 3.97 µM (active).
With `COP(=S)(OC)Oc1nc(Cl)c(Cl)cc1Cl`, the result was inactive.
As to `CCCCNC(=O)n1c(NC(=O)OC)nc2ccccc21`, the AC50 is 7.48 µM (active).
On to `CC(Oc1ccc(Cl)cc1Cl)C(=O)O` (stereo not given), for which the outcome was inactive.
For `O=C(Nc1ccccc1)Nc1ccnc(Cl)c1`, the outcome was inactive.
Same read-out and setting: as for `CC1=C(C(=O)Nc2ccccc2)SCCO1`, the entry is “inactive”.
As to `CCOc1cc(Oc2ccc(C(F)(F)F)cc2Cl)ccc1[N+](=O)[O-]`, the AC50 is 9.65 µM (active).
Turning to `Fc1ccc(Oc2ccnc3cc(Cl)cc(Cl)c23)cc1`, the AC50 was 24 µM (active).
On the same count and under the same terms, as for `CCCCC(CC)COC(=O)c1ccccc1C(=O)OCC(CC)CCCC` (stereo not given), the figure is 4.97 µM (active).

Read-out in another assay: Interleukin-1 alpha (IL1a), IL1A (gene 3552)
Briefly: BSK_LPS_IL1a: BioMAP Diversity Plus: LPS Assay for Interleukin-1 alpha (IL1a) Biomarker Activity (AID 2283080). The conditions noted are these: primary human HUVEC with PBMC; actives raise or lower the signal. The method, boiled down:
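Readout is IL-1a level by ELISA, 24 h post-dose, fitted as gain or loss relative to DMSO. System: LPS-activated human primary co-culture of vascular endothelium and peripheral blood mononuclear cells, with parallel SRB total-protein cytotoxicity.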
With `O=C(O)COc1nc(Cl)c(Cl)cc1Cl`, the outcome was inactive.
As for `N#Cc1nn(-c2c(Cl)cc(C(F)(F)F)cc2Cl)c(N)c1S(=O)C(F)(F)F` (stereo not given), the AC50 is 35.9 µM (active).
On the same count and under the same terms, the same measure for `CC(C)Oc1cc(-n2nc(C(C)(C)C)oc2=O)c(Cl)cc1Cl`: 32.7 µM (active).
`CCOP(=S)(OCC)SCn1c(=O)oc2cc(Cl)ccc21`: the outcome was inactive.
With `CCCC1COC(Cn2cncn2)(c2ccc(Cl)cc2Cl)O1` (stereo not given), the result was inactive.
Still for that read-out and setting: as for `COC(=O)C=C(C)OP(=O)(OC)OC`, the entry is “inactive”.
Take `CCNc1nc(Cl)nc(NCC)n1`: the outcome was inactive.
`COc1ccc(C(c2ccc(OC)cc2)C(Cl)(Cl)Cl)cc1`: the AC50 is 32.5 µM (active).
With `CCOC(=O)C(Cl)Cc1cc(-n2nc(C)n(C(F)F)c2=O)c(F)cc1Cl` (stereo not given), the outcome was inactive.
On to `CCc1nn(C)c(C(=O)NCc2ccc(C(C)(C)C)cc2)c1Cl`, for which the AC50 was 33 µM (active).
Regarding `N#CC(CCc1ccc(Cl)cc1)(Cn1cncn1)c1ccccc1` (stereo not given), the result was inactive.
Take `CN(C)C(=S)SSC(=S)N(C)C`: the AC50 is 16.1 µM (active).
In the case of `CON(C)C(=O)Nc1ccc(Cl)c(Cl)c1`, the result was inactive.
On the same count and under the same terms, as for `Cc1ccc(-c2c(Cl)nc(C#N)n2S(=O)(=O)N(C)C)cc1`, the entry is “inactive”.
On the same count and under the same terms, the same measure for `COc1nc(NC(C)C)nc(NC(C)C)n1`: “inactive”.
Consider `CC(C)(C)c1ccc(CSc2cnn(C(C)(C)C)c(=O)c2Cl)cc1`, for which the AC50 is 20 µM (active).
As for `COC(=O)N(OC)c1ccccc1COc1ccn(-c2ccc(Cl)cc2)n1`, the outcome was inactive.
Take `N#Cc1cc(Br)c(O)c(Br)c1`: the AC50 is 20 µM (active).
Still for that read-out and setting: the same measure for `COP(=S)(OC)Oc1nc(Cl)c(Cl)cc1Cl`: 27 µM (active).
Take `CCCCNC(=O)n1c(NC(=O)OC)nc2ccccc21`: the outcome was inactive.
As to `CC(Oc1ccc(Cl)cc1Cl)C(=O)O` (stereo not given), the outcome was inactive.
The same measure, in the same setting: as for `O=C(Nc1ccccc1)Nc1ccnc(Cl)c1`, the entry is “inactive”; as for `CC1=C(C(=O)Nc2ccccc2)SCCO1`, “inactive”.
Take `CCOc1cc(Oc2ccc(C(F)(F)F)cc2Cl)ccc1[N+](=O)[O-]`: the result was inactive.
Consider `Fc1ccc(Oc2ccnc3cc(Cl)cc(Cl)c23)cc1`, for which the AC50 was 14.6 µM (active).
Consider `CCCCC(CC)COC(=O)c1ccccc1C(=O)OCC(CC)CCCC` (stereo not given), for which the result was inactive.

Read-out in the next assay: Monocyte Chemoattractant Protein-1 (MCP1), CCL2 (gene 6347)
Description: BSK_LPS_MCP1: BioMAP Diversity Plus: LPS Assay for Monocyte Chemoattractant Protein-1 (MCP1) Biomarker Activity (AID 2283081).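 For AC50: co-culture stimulated with LPS; secreted MCP-1 protein quantified by ELISA in culture supernatant.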 To be noted: primary human HUVEC with PBMC; actives raise or lower the signal. A digest of the protocol: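 Secreted MCP-1 read by ELISA at 24 h post-dosing in an LPS-activated co-culture of endothelial cells with peripheral blood mononuclear cells. Fits run in both directions, DMSO as baseline; parallel SRB staining tracks overt cytotoxicity.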
Regarding `O=C(O)COc1nc(Cl)c(Cl)cc1Cl`, the outcome was inactive.
`N#Cc1nn(-c2c(Cl)cc(C(F)(F)F)cc2Cl)c(N)c1S(=O)C(F)(F)F` (stereo not given): the AC50 is 32.4 µM (active).
Consider `CC(C)Oc1cc(-n2nc(C(C)(C)C)oc2=O)c(Cl)cc1Cl`, for which the AC50 is 30.2 µM (active).
As for `CCOP(=S)(OCC)SCn1c(=O)oc2cc(Cl)ccc21`, the AC50 was 25.8 µM (active).
With `CCCC1COC(Cn2cncn2)(c2ccc(Cl)cc2Cl)O1` (stereo not given), the result was inactive.
On the same count and under the same terms, as for `COC(=O)C=C(C)OP(=O)(OC)OC`, the entry is “inactive”; as for `CCNc1nc(Cl)nc(NCC)n1`, “inactive”.
On to `COc1ccc(C(c2ccc(OC)cc2)C(Cl)(Cl)Cl)cc1`, for which the AC50 is 29.7 µM (active).
Consider `CCOC(=O)C(Cl)Cc1cc(-n2nc(C)n(C(F)F)c2=O)c(F)cc1Cl` (stereo not given), for which the result was inactive.
For `CCc1nn(C)c(C(=O)NCc2ccc(C(C)(C)C)cc2)c1Cl`, the AC50 is 29.4 µM (active).
For `N#CC(CCc1ccc(Cl)cc1)(Cn1cncn1)c1ccccc1` (stereo not given), the outcome was inactive.
As for `CN(C)C(=S)SSC(=S)N(C)C`, the AC50 is 27.1 µM (active).
In the case of `CNC(=S)S`, the AC50 is 20 µM (active).
`CON(C)C(=O)Nc1ccc(Cl)c(Cl)c1`: the outcome was inactive.
For the compound `Cc1ccc(-c2c(Cl)nc(C#N)n2S(=O)(=O)N(C)C)cc1`, the AC50 is 29.6 µM (active).
For `COc1nc(NC(C)C)nc(NC(C)C)n1`, the result was inactive.
Take `CC(C)(C)c1ccc(CSc2cnn(C(C)(C)C)c(=O)c2Cl)cc1`: the half-maximal activity concentration (AC50) is 5.45 µM (active).
With `COC(=O)N(OC)c1ccccc1COc1ccn(-c2ccc(Cl)cc2)n1`, the AC50 is 9.04 µM (active).
Regarding `N#Cc1cc(Br)c(O)c(Br)c1`, the outcome was inactive.
For the compound `COP(=S)(OC)Oc1nc(Cl)c(Cl)cc1Cl`, the AC50 was 30.4 µM (active).
Consider `CCCCNC(=O)n1c(NC(=O)OC)nc2ccccc21`, for which the outcome was inactive.
Consider `CC(Oc1ccc(Cl)cc1Cl)C(=O)O` (stereo not given), for which the outcome was inactive.
As to `O=C(Nc1ccccc1)Nc1ccnc(Cl)c1`, the AC50 is 9.85 µM (active).
As to `CC1=C(C(=O)Nc2ccccc2)SCCO1`, the outcome was inactive.
In the case of `CCOc1cc(Oc2ccc(C(F)(F)F)cc2Cl)ccc1[N+](=O)[O-]`, the outcome was inactive.
With `Fc1ccc(Oc2ccnc3cc(Cl)cc(Cl)c23)cc1`, the AC50 is 29.5 µM (active).
Regarding `CCCCC(CC)COC(=O)c1ccccc1C(=O)OCC(CC)CCCC` (stereo not given), the outcome was inactive.

The record behind these values is PubChem BioAssay (EPA / NIEHS).
